GPT2 inh = inhibitors of human GPT2 alanine aminotransferase; Q8TD30; Recombinant GPT2, coupled pyruvate oxidase/HRP Amplex Red fluorescence; Potency, µM (titrated, usually from 57.7 µM), hits mostly inhibitors; 0.25% of 100,000 active; AID 1671188; note: nearly all actives have a fitted effect of over 60% in size
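Fluorescence read-out: pyruvate from GPT2 turnover coupled to pyruvate oxidase, HRP and Amplex Red (0.2mM ThPP, 0.2U/mL PO and HRP, 50uM Amplex final). Substrates 250uM a-KG, 2mM L-alanine; enzyme 10ng/uL; 30 min RT.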
FLuc inh-1 = Photinus pyralis luciferase inhibition | P08659 | purified P. pyralis luciferase, luminescence, biochemical | Potency, µM (top dose mostly 115 µM), hits mostly inhibitors | 2.5% of 76,000 active; note: nearly all actives have a fitted effect of over 65% in size
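Purified 10nM P. pyralis luciferase with 10uM D-luciferin and 10uM ATP in 50mM Tris acetate pH 7.5, 10mM Mg acetate, 0.01% Tween-20, 0.05% BSA. qHTS titration; luminescence read by CCD imager.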
NPR1 antag = antagonists of human natriuretic peptide receptor Npr1; HEK293 hNpr1 GloSensor cGMP, ANP-stimulated luminescence; Potency, µM (highest dose often 46.3 µM), actives largely listed as inhibitors; 1.6% of 76,000 active; AID 1347048; calls by dose curve; note: nearly all actives have a fitted effect of over 60% in size
Target sequence (P16066 whole entry, looked up): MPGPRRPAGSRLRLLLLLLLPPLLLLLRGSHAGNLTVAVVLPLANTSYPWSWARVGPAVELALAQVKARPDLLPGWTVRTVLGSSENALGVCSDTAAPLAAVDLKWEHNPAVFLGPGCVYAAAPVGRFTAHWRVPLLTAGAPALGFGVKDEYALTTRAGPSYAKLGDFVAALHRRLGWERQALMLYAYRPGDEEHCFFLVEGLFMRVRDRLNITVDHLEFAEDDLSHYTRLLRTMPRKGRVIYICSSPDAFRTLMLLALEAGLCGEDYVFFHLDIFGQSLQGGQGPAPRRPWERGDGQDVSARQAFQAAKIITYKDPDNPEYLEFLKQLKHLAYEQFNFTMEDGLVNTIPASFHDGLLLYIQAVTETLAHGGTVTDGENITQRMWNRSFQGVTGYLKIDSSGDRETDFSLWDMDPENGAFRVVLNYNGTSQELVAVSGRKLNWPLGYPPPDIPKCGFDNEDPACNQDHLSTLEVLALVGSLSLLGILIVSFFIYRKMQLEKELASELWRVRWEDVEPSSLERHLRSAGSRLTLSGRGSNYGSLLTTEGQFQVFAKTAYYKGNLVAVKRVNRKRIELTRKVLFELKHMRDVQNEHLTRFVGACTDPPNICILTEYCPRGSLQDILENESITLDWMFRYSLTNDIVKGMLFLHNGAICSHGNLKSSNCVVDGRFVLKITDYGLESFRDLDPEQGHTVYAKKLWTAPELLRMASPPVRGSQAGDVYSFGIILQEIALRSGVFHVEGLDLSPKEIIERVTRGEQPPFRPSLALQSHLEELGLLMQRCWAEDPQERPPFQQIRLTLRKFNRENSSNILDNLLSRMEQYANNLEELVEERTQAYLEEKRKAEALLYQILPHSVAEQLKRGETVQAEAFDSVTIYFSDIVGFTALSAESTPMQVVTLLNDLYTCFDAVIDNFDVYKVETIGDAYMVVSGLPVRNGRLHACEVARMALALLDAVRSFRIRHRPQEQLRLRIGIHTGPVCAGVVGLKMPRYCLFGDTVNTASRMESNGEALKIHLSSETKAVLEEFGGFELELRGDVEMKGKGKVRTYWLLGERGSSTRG
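HEK293 cells stably expressing human Npr1 and cGMP GloSensor pGS-40F, loaded 2 h with 2% GloSensor reagent, given compound 30 min at room temperature. Luminescence read before and 20 min after 0.1 nM hNppA.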
HEK293 tox = HEK 293 cell cytotoxicity; HEK 293 viability, ATP luminescence (CellTiter-Glo), 48-72 h; Potency, µM (top dose mostly 115 µM), hits mostly inhibitors; 6.6% of 94,000 active; AID 1345083; note: nearly all actives have a fitted effect of over 60% in size
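250 HEK 293 cells/well; compound by pintool; incubated 48 or 72 hr at 37 degree Celsius; CellTiter-Glo added, 10 min RT, luminescence imaged.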
NIH3T3 tox = NIH 3T3 cell cytotoxicity | 4.3% of 94,000 active | NIH 3T3 viability, CellTiter-Glo ATP luminescence, 48-72 h | Potency, µM (highest dose often 96.7 µM), actives largely listed as inhibitors | AID 1345082; note: nearly all actives have a fitted effect of over 55% in size
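Mouse fibroblast NIH 3T3 cells, 400 per well, received compound via pintool and were incubated for 48 or 72 hr prior to CellTiter-Glo ATP luminescence measurement.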
FLuc SDR no ATP = stabilizes firefly luciferase without ATP; Potency, µM (top dose mostly 32.7 µM), most hits filed as activators; AID 1963318; Purified FLuc-C-HiBiT, Nano-Glo HiBiT luminescence, no ATP; shares compounds with FLuc inh-1; 7.8% of 1,300 active; note: nearly all actives have a fitted effect of over 55% in size
FLuc SDR ATP = stabilizes firefly luciferase with ATP present. purified FLuc-C-HiBiT + ATP, HiBiT complementation luminescence. AID 1963319. 8.7% of 1,300 active. shares compounds with FLuc inh-1. Potency, µM (doses to about 32.7 µM), hits mostly activators;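 note: signal reports ligand binding via conformational change of the enzyme rather than luciferase catalysis; nearly all actives have a fitted effect of over 55% in size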
FLuc inh-2 = blocks firefly luciferase enzymatic activity; shares compounds with FLuc inh-1; purified FLuc-C-HiBiT enzyme, luciferin luminescence; Potency, µM (doses to about 32.7 µM), most hits filed as inhibitors; 42% of 1,300 active; note: nearly all actives have a fitted effect of over 70% in size
Large screens that a line does not name were inactive (follow-up assays come after a bar, where shown); [ ] = remark or other dose. Only a sample is shown. Unless noted, calls come from the whole dose curve; as a rule, active = well fitted curve in the direction sought with a large enough effect; inconclusive = small, poorly fitted or top-dose-only effect, or another doubt; inactive = no such curve, though single readings can be large; an effect the other way counts as inactive or inconclusive.

O=C(Nc1cnc(-c2ccccc2)nc1)c1ccc(F)c(F)c1	none
COc1ccc(C(=O)Nc2cc(C(C)C)c(O)c(S(=O)(=O)c3ccc(Cl)cc3)c2C)cc1	none (no result: GPT2 inh, FLuc inh-1, NPR1 antag, HEK293 tox, NIH3T3 tox) | FLuc SDR no ATP inactive | FLuc SDR ATP inactive | FLuc inh-2 inconclusive
Cc1c(CN2CCOc3c(O)cc(-c4nc5ccccc5s4)cc3C2)cnn1C	none (no result: GPT2 inh, FLuc inh-1, NPR1 antag, HEK293 tox, NIH3T3 tox) | FLuc SDR no ATP inactive | FLuc SDR ATP inactive | FLuc inh-2 inactive
c1ccc(-c2cc3c(cn2)NCCN(CC2CC2)C3)cc1	FLuc inh-1 inconclusive, NIH3T3 tox inconclusive
Cc1ccc2oc(-c3ccc(C)c(NC(=O)/C=C/c4ccc(Cl)cc4)c3)nc2c1	none (no result: GPT2 inh, FLuc inh-1, NPR1 antag, HEK293 tox, NIH3T3 tox) | FLuc SDR no ATP inactive | FLuc SDR ATP inactive | FLuc inh-2 inconclusive
CCc1ccc(CNC(=O)C2CCCN(c3nn4cc(-c5ccc(F)cc5)nc4s3)C2)cc1 (stereo unspecified)	none (no result: GPT2 inh, FLuc inh-1, NPR1 antag, HEK293 tox, NIH3T3 tox) | FLuc SDR no ATP inactive | FLuc SDR ATP inactive | FLuc inh-2 inactive
O=C1CN(Cc2ccc(-c3cc(F)cc(F)c3)cc2)CCN1c1cc(Cl)ncn1	GPT2 inh inconclusive, HEK293 tox inconclusive, NIH3T3 tox inconclusive
COc1ccc(C(=O)Nc2ccc(-c3nc4ccccc4s3)cc2C)cc1Cl	none (no result: GPT2 inh, FLuc inh-1, NPR1 antag, HEK293 tox, NIH3T3 tox) | FLuc SDR no ATP inactive | FLuc SDR ATP inactive | FLuc inh-2 inactive
Cc1c(C(=O)Nc2cccc(-c3nc4ccccc4s3)c2)oc2ccc(F)cc12	none (no result: GPT2 inh, FLuc inh-1, NPR1 antag, HEK293 tox, NIH3T3 tox) | FLuc SDR no ATP inactive | FLuc SDR ATP inactive | FLuc inh-2 inactive
Cc1noc(-c2cn(C3CCN(C(=O)c4cccc(C(F)(F)F)c4)C3)nn2)n1 (stereo unspecified)	none
COc1ccc(-n2c(=O)c(C(=O)NCc3ccc(C(F)(F)F)cc3)nc3cccnc32)cc1	HEK293 tox inconclusive, NIH3T3 tox inconclusive (no result: FLuc inh-1, NPR1 antag)
COc1cccc(CN2Cc3cc(NC(=O)c4ccccc4)ccc3OC(C)C2=O)c1OC (stereo unspecified)	HEK293 tox inconclusive, NIH3T3 tox inconclusive
Cc1ccc2sc(-c3ccc(N)cc3)nc2c1	none (no result: GPT2 inh, FLuc inh-1, NPR1 antag, HEK293 tox, NIH3T3 tox) | FLuc SDR no ATP 3.13µM | FLuc SDR ATP inconclusive | FLuc inh-2 0.279µM
Cc1ccc(NCc2nc3ccccc3n2CCOc2ccccc2)cc1	none (no result: GPT2 inh, FLuc inh-1, NPR1 antag, HEK293 tox, NIH3T3 tox) | FLuc SDR no ATP inactive | FLuc SDR ATP inactive | FLuc inh-2 inconclusive
CCOc1ccc(C(=O)Nc2cc(-c3nc4ccccc4s3)ccc2OC)cc1	none (no result: GPT2 inh, FLuc inh-1, NPR1 antag, HEK293 tox, NIH3T3 tox) | FLuc SDR no ATP inactive | FLuc SDR ATP inactive | FLuc inh-2 inactive
Cc1ccc(-c2cc(N3CCCN(C(=O)Cc4ccsc4)CC3)n[nH]2)cc1C	GPT2 inh inconclusive, FLuc inh-1 inconclusive, HEK293 tox inconclusive, NIH3T3 tox inconclusive
COc1cccc(-c2nnnn2[C@H]2CO[C@H]3[C@@H]2OC[C@@H]3NS(=O)(=O)c2ccc(NC(C)=O)cc2)c1	none
CCS(=O)(=O)c1ccccc1C(=O)Nc1ccc(-c2nc3ccccc3s2)cc1	none (no result: GPT2 inh, FLuc inh-1, NPR1 antag, HEK293 tox, NIH3T3 tox) | FLuc SDR no ATP inactive | FLuc SDR ATP inactive | FLuc inh-2 inactive
CNC(=O)c1cc(C2CC2)nc2onc(C3CCCN3C(=O)c3ccc(Cl)cc3)c12 (stereo unspecified)	HEK293 tox inconclusive (no result: GPT2 inh, FLuc inh-1, NPR1 antag)
O=C(c1ccccn1)N1CCC(Oc2ccc(-c3noc(-c4ccccc4)n3)cc2)C1 (stereo unspecified)	FLuc inh-1 11µM, HEK293 tox 22µM, NIH3T3 tox inconclusive | FLuc SDR no ATP inactive | FLuc SDR ATP inactive | FLuc inh-2 inconclusive
Cn1cc(-c2cnc3[nH]cc(CC(=O)Nc4ccccc4Cl)c3c2)cn1	NIH3T3 tox inconclusive
CC(C)(C)C(=O)Nc1ccc(-c2nc3ccccc3s2)cc1	none (no result: GPT2 inh, FLuc inh-1, NPR1 antag, HEK293 tox, NIH3T3 tox) | FLuc SDR no ATP 0.0785µM | FLuc SDR ATP 0.0442µM | FLuc inh-2 0.0197µM
O=C1NCCCCCCN(C(=O)CN2CCCCCC2)[C@H]2C[C@H](c3nc(-c4cccnc4)no3)C[C@@H]12	none
CCOP(=O)(Cc1ccc(-c2nc3ccccc3s2)cc1)OCC	none (no result: GPT2 inh, FLuc inh-1, NPR1 antag, HEK293 tox, NIH3T3 tox) | FLuc SDR no ATP inactive | FLuc SDR ATP inactive | FLuc inh-2 inconclusive
CCN1c2cc(C(=O)Nc3cccc(F)c3)ccc2C(=O)N2CCCC21 (stereo unspecified)	HEK293 tox inconclusive, NIH3T3 tox inconclusive
Cc1cccc(OCC(=O)N2CCC(Cc3nc(-c4cnccn4)no3)CC2)c1	NIH3T3 tox inconclusive
CN(C)c1ccc(CN2Cc3[nH]cnc3C[C@H]2c2nc(-c3ccncc3)no2)cc1	NIH3T3 tox inconclusive
O=C(c1ccc(C(F)(F)F)cc1)N1CCc2nc(-c3ccccc3)nc(-c3ccc(Cl)cc3)c2C1	HEK293 tox inconclusive, NIH3T3 tox inconclusive | FLuc SDR no ATP inactive | FLuc SDR ATP inactive | FLuc inh-2 inactive
COc1cccc(CN2CCCCCCNC(=O)[C@@H]3C[C@@H](C(=O)N4CCc5ccccc5C4)C[C@@H]32)c1	HEK293 tox inconclusive, NIH3T3 tox inconclusive
CCOc1ccc(C2Cn3nnc(-c4nc(-c5ccsc5)no4)c3CO2)cc1 (stereo unspecified)	FLuc inh-1 inconclusive
COc1ccc(-c2nc3ccccc3s2)cc1NC(=O)COc1cccc(C)c1	none (no result: GPT2 inh, FLuc inh-1, NPR1 antag, HEK293 tox, NIH3T3 tox) | FLuc SDR no ATP inactive | FLuc SDR ATP inactive | FLuc inh-2 inactive
O=C(c1ccc(F)cc1)N1CCC2(CC1)Cc1ccccc1NC2=O	none
Cc1nonc1COc1ccc(C(=O)Nc2cccc(-c3nc4ccccc4s3)c2)cc1	none (no result: GPT2 inh, FLuc inh-1, NPR1 antag, HEK293 tox, NIH3T3 tox) | FLuc SDR no ATP inactive | FLuc SDR ATP inactive | FLuc inh-2 inconclusive
N#C/C(=C\c1ccc(-c2cc(Cl)ccc2Cl)o1)C(=O)Nc1ccccc1C(=O)O	none (no result: GPT2 inh, FLuc inh-1, NPR1 antag, HEK293 tox, NIH3T3 tox) | FLuc SDR no ATP inactive | FLuc SDR ATP inactive | FLuc inh-2 inconclusive
